Results published in PubChem BioAssay AID652141 (The Scripps Research Institute Molecular Screening Center, 2013).
The campaign covered roughly 5,600 compounds. About 4,500 (80%) were called active. The set was probably picked from earlier hits. The list is a sample of the results. A number with no mark means an inactive call. Rule as the data show it: active = inhibition above about 10%; inactive = the rest.

Test: GDH-TPI coupling enzyme inhibitors, artefact control for M. tuberculosis FBA inhibitor project, biochemical, fluorescence, high throughput (AID 652141)
Settings: GDH-TPI coupled enzyme counterscreen, at 1 µM, stronger effect = higher value

Structure (SMILES)	inhibition
CCOc1c2ccc(C(=O)NCc3ccc4c(c3)OCO4)cc2nn1C	68.1% (active)
O=C(c1cc(-c2ccco2)nc2ccccc12)N(Cc1nnc(-c2ccc(Cl)cc2)o1)C1CC1	72.7% (active)
CCCNC(=O)c1c(N)n(-c2ccc(S(N)(=O)=O)cc2)c2nc3ccccc3nc12	3.87%
COc1ccc(-c2cc(C(=O)N(C)Cc3ccccc3)c3ccccc3n2)cc1	-2.5%
O=C(NCCN1CCN(Cc2ccccc2)CC1)c1cc2c(=O)[nH]c3ccccc3c2s1	125% (active)
CCCCn1c(-c2cccc(C)c2)nc2cc3[nH]c(=O)c(C(C)C)nc3cc21	33.5% (active)
Cc1nn(-c2ccccc2)nc1C(=O)OCC(=O)N1CCCCC1C (centres undefined)	-3.64%
CN(C)CCCn1c(N)c(C#N)c2nc(C#N)c(C#N)nc21	76.3% (active)
CCCC/C=C/c1cccc2nncn12	54% (active)
Cc1ccn2c(c1)nc(=O)c1cc(S(=O)(=O)N3CCC(C)CC3)ccc12	-0.78%
COCCCNC(=O)/C(C#N)=C/c1c(N2CCCCCC2)nc2ccccn2c1=O	50.5% (active)
O=C(NCCc1ccccc1)c1ccc2c(c1)N(Cc1ccccc1)CCS2	29.2% (active)
CC(C)=NN1C(=O)c2ccccc2NC1(C)C	121% (active)
COC(=O)c1cc(-c2cccs2)nc2ccccc12	96.2% (active)
C[C@H](O)[C@@H]1C(=O)N2CCc3c([nH]c4ccccc34)[C@@H]2C[C@@H]1N(C)C(=O)Nc1ccc(F)cc1	182% (active)
CCOC(=O)Cn1c(=O)n(Cc2ccc(OC)cc2)c(=O)c2cccnc21	730% [above what the read-out allows, likely interference] (active)
CC[C@@H](C)[C@H](NC(=O)CCc1c(C)c2cc3c4c(oc3c(C)c2oc1=O)CCCC4)C(=O)O	83% (active)
CCCc1cc(=O)oc2c(C)c(OCC(=O)N3CCC(C(=O)O)CC3)ccc12	-7.26%
CCc1c(C)nc2cc(-c3cccs3)[nH]n2c1=O	19.6% (active)
COCCNc1cc(-c2ccccc2)nc2cc(-c3cccc(F)c3)nn12	133% (active)

Structure (SMILES)	inhibition
Cc1cccc(NC(=O)c2sc3nc(N4CCOCC4)c4c(c3c2N)CCCC4)c1	77% (active)
CN1c2ccc(C=O)c3c(C=O)ccc(c23)N(C)C1(C)C	19.9% (active)
O=C(NC1CCN(Cc2ccccc2)CC1)c1cc(Br)c(Br)[nH]1	764% [above what the read-out allows, likely interference] (active)
CCOC(=O)N1CCN(C(=O)c2cc3c(ccc4ccccc43)oc2=O)CC1	-8.26%
CCSc1nnc(-c2cc3c(s2)-c2ccccc2CC3)o1	53.8% (active)
CN1C(=O)c2ccc(NC(=O)c3c(F)c(F)c(F)c(F)c3F)cc2C1=O	651% [above what the read-out allows, likely interference] (active)
COc1cc(C(F)(F)F)nc2c(Br)c(C(C)(C)C)nn12	47.7% (active)
CC(C)OCCCNc1ncnc2c1[nH]c1ccc(F)cc12	97.1% (active)
CC(=O)N1C(=O)/C(=C2\SC(=S)N(NC(=O)c3ccc(O)cc3)C2=O)c2ccccc21	-2.52%
CCCS(=O)(=O)Nc1c(C(=O)O)[nH]c2ccccc12	48.1% (active)
CCOc1c2ccc(C(=O)NC3CCCc4ccccc43)cc2nn1CC (centres undefined)	7.23%
Cc1cc(C)c2nc(-c3ccco3)cc(C(=O)O)c2c1	2.96%
COc1ccc(C2CC(c3cccs3)=NN2c2ccccc2)cc1 (centres undefined)	23.7% (active)
COc1ccccc1C(=O)Nc1ccc(OCC(=O)N2CCCCC2)cc1	137% (active)
Cc1ccc(S(=O)(=O)N2CCN(C(=O)CSc3cc(C)ccc3C)CC2)c(C)c1	108% (active)
COc1ccc2[nH]c3ccc(OC)cc3c2c1	198% (active)
CCCn1nc2cc(C(=O)NCc3ccccc3)ccc2c1OCC	-3.32%
COc1ccc2c(c1)cc1n2CCN=C1NN	89.8% (active)
COc1ccc(-c2cn3ccc(C)cc3n2)cc1	-5%
Cn1cccc1-c1nc2ccccc2n1C	9.72%

Structure (SMILES)	inhibition
Cc1cc(C)c(-c2c(O)c3ccccc3n(C)c2=O)c(C)c1	61.1% (active)
COc1ccc(-c2ccc(C(=O)NCCN3CCOCC3)c3occc23)c(C)c1	56.7% (active)
CCOC(=O)c1[nH]c2ccc(OC)cc2c1NC(=O)CCN1CCN(Cc2ccccc2)CC1	-6.9%
Brc1cnc2ccccc2c1N1CCCCC1	60.2% (active)
Cc1ccc2nc(/C(C#N)=C\c3ccc(OC(=O)c4cccs4)cc3)[nH]c2c1	39% (active)
O=C(CCC(=O)N/N=C/c1ccc(Br)o1)N/N=C/c1ccc(Br)o1	88.2% (active)
Cc1cccc2c1-c1sc(C(=O)NCCCN3CCc4ccccc4C3)cc1CO2	-4.07%
c1ccc(Cc2c(-c3ccco3)nc3c4ccccc4ccn23)cc1	95.6% (active)
CCC(=O)Nc1c(S(=O)(=O)c2ccccc2)c2nc3ccccc3nc2n1Cc1ccccc1	150% (active)
O=C1NC(c2cccc(Cl)c2)Nc2ccccc21 (centres undefined)	84.8% (active)
Fc1ccc(COc2cccc(-c3n[nH]c(=S)o3)c2)cc1	137% (active)
Cc1cc(C)c2c(NC(=O)C3CC3)nn(C)c2n1	72.7% (active)
CNc1nc(-c2ccccc2)cc(-c2ccccc2)n1	73.9% (active)
N#Cc1c(N2CCCCC2)nc(N)c2c(N)nc(SCC(=O)O)cc12	8.17%
CN(C(=O)COc1ccccc1)c1nnc(-c2ccncc2)s1	513% [above what the read-out allows, likely interference] (active)
O=C(Nc1ccc(-c2nnc(-c3ccccc3)o2)cc1)C1CCCO1 (centres undefined)	-0.52%
Cc1cc(C)c2c(n1)sc1c(=O)n(-c3ccccc3)c(=O)[nH]c12	62.5% (active)
Cc1ccc(-n2c(=O)c(C#N)cc3c(=O)n4ccccc4nc32)cc1C	19.5% (active)
Cc1c(Cc2ccccc2)c(=O)oc2cc(OCC(N)=O)ccc12	899% [above what the read-out allows, likely interference] (active)
